# Screening results deposited in PubChem by National Center for Advancing Translational Sciences (NCATS).
# Tau fibril ThT: tau fibrillization inhibition (ThT binding); P10636; recombinant tau K18 P301L, heparin-induced fibrillization, ThT fluorescence; Potency, µM (doses to about 57.4 µM), inactives show at the highest dose activity, negative = inhibition, hits mostly inhibitors; actives 2.1% (n = 270,000); AID 1460; further: nearly all actives have a fitted effect of over 55% in size
#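 Heparin-induced (20 uM) aggregation of recombinant human K18 P301L tau, 15 uM unlabeled with 0.24 uM labeled, pH 7 acetate buffer, 6 hr at 37 C with compound. Fibrils quantified by 30 uM ThT fluorescence after 1 hr ambient incubation.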
# Tau fibril FP: blocks human tau fibril formation measured by polarization; P10636; actives 0.39% (n = 280,000); Potency, µM (top dose mostly 57.7 µM), for the others: at the highest dose activity, negative = inhibition, actives largely listed as inhibitors; AID 1468; K18 P301L tau heparin fibrillization, Alexa594 FP, 6 h; further: nearly all actives have a fitted effect of over 55% in size
#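 FP of Alexa 594-tau after heparin (20 uM) induction. Substrate: human K18 P301L, 15 uM unlabeled, 0.24 uM labeled. Buffer 100 mM sodium acetate pH 7. 6 hr, 37 C.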
# RORg inh: inhibitors of mouse ROR gamma transcriptional activity; P51450; Drosophila S2 Gal4-RORgamma UAS-luciferase reporter, 20 h; Potency, µM (highest dose often 53.6 µM), without a hit: at the highest dose activity change, negative = inhibition, actives largely listed as inhibitors; actives 5.4% (n = 310,000); further: nearly all actives have a fitted effect of over 60% in size
# Target sequence (P51450 whole entry, looked up, the tested form may be a part): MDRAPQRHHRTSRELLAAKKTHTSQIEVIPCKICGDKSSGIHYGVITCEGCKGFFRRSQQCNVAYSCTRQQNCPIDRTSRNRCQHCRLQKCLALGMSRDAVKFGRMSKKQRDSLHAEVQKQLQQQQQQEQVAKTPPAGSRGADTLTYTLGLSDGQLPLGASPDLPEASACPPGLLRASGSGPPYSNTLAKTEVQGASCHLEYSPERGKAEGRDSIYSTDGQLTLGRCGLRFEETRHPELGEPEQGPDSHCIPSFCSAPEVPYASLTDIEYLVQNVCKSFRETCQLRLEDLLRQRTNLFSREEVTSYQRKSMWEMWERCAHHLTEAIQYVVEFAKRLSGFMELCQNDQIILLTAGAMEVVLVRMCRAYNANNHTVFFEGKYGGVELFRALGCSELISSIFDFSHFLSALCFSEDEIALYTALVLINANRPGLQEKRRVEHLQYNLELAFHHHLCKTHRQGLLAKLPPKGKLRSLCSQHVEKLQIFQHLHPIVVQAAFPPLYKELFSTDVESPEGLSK
#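 Luminescence from a UAS-regulated Photinus luciferase reporter in stably transfected Drosophila Schneider cells is measured; decreased signal marks ROR gamma inhibition. Fusion expression is induced by 700 uM copper sulfate for 20 hr.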
# Tau fluor cs: counter-screen for tau fibril formation inhibitors; actives 0.93% (n = 280,000); Potency, µM (top dose mostly 57.7 µM), inactives show at the highest dose activity change, negative = decrease; tau K18 P301L Alexa594 fluorescence, heparin fibrillization; further: nearly all actives have a fitted effect of over 55% in size
#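 Human tau K18 P301L (15 uM unlabeled, 0.24 uM Alexa 594-labeled) in 100 mM sodium acetate pH 7 with 20 uM heparin, 6 hr at 37 C. ThT 30 uM added, 1 hr ambient; Alexa 594 FP and total fluorescence read at 555/632 nm.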
# Gal4-VP16 FLuc: inhibits Gal4-VP16 luciferase reporter, ROR gamma counter-screen. Drosophila S2 Gal4-VP16 UAS-luciferase, luminescence, 20 h. actives 3.5% (n = 310,000). Potency, µM (series often up to 53.6 µM), for the others: at the highest dose activity, negative = inhibition, most hits filed as inhibitors;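 further: Gal4-VP16 expression switched on by copper sulfate through the metallothionein promoter; nearly all actives have a fitted effect of over 50% in size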
# Active calls of the source: *; ? = inconclusive; / = no result shown; ! = a repeat was not active; [ ] = another dose, or the depositor's remark. An excerpt weighted towards active compounds, which were near 7.3% of everything screened. The call rests on the fitted dose curve; in most records, active means well fitted curve in the direction sought with a large enough effect; inconclusive means small, poorly fitted or top-dose-only effect, or another doubt; inactive means no such curve, though single readings can be large; an effect the other way counts as inactive or inconclusive. On the % scale 0 is the no-effect control and ±100 the full control effect; potency means the concentration at half of the fitted maximal effect.
SMILES,Tau fibril ThT,Tau fibril FP,RORg inh,Tau fluor cs,Gal4-VP16 FLuc
O=C(N/N=C/c1ccc[nH]1)c1sc2ccccc2c1Cl,4.9%,-4.2%,0.316µM*,3.1%,0.562µM*
CN(Cc1ccccc1)Cc1nc2scc(-c3ccccc3)c2c(=O)[nH]1,-16.3%,-0.7%,3.16µM*,-8.6%,?
O=C(Nc1ncn[nH]1)c1ccccc1Br,-2.5%,-1.8%,0.5%,-5.8%,-14.9%
Cc1cc(C)nc(/N=C(\N)Nc2ccccc2-c2ccccc2)n1,-1.9%,-4.6%,?,-8.5%,12.6µM*
Cc1c(C(=O)OC/C(O)=C(\C#N)c2nc3ccccc3[nH]2)oc2ccccc12,-8.2%,?,?,-14.1%,?
Cc1ccc(S(=O)(=O)c2nnn3c2nc(N(C)Cc2ccccc2)c2cc(Cl)ccc23)cc1C,-3.6%,-5.3%,/,-8.1%,/
CC(=O)Nc1ccc(Nc2nc(-c3sc(NC(C)=O)nc3C)cs2)cc1,/,/,?,/,-17.2%
CN1CCN(C(=O)Nc2cccc(-c3ccccc3)c2)CC1,-8.0%,3.7%,4.1%,-7.0%,2.5%
COc1ccc2nc(NC(=O)Nc3ccccc3)sc2c1,?,-14.2%,?,?,-20.0%
O=C(NNC(=S)NC1CCCCC1)c1sc2ccccc2c1Cl,?,?,2.82µM*,?,12.6µM*
COc1cccc([C@@H]2Oc3ccc(OC)cc3C(=O)[C@H]2O)c1,-1.4%,7.6%,12.6µM*!,5.8%,?
C=C(C)C(O)/C=C/CCCCCCC (configuration not stated),-6.8%[11.5 µM],1.1%[11.6 µM],-2.3%[10 µM],-10.2%[11.6 µM],-8.3%[10 µM]
CC1(C)COC(c2cc([N+](=O)[O-])ccc2Cl)=N1,-8.6%,-8.3%,-0.9%,-7.5%,9.7%
COc1ccc(N/C=C/C(=O)c2ccc(Cl)cc2)cc1,?,-1.1%,-35.4%,-0.3%,-24.3%
COc1ccccc1NC1=C(N2CCCCC2)C(=O)c2ccccc2C1=O,12.6µM*,?,-11.6%,?,?
CN(C)S(=O)(=O)Oc1ccsc1C(=O)Nc1ccc(Cl)cc1,-5.4%,-15.2%,-41.2%,-25.6%,25.1µM*
C=CCn1c(O)c(CN2CCN(Cc3ccccc3)CC2)c(C)c(C#N)c1=O,15.8µM*,?,23.4%,-23.4%,5.6%
O=S1(=O)Nc2c(ccc3cccnc23)-c2ccccc21,?,-14.5%,1.26µM*,-19.0%,2.51µM*
CCC(C)c1ccc(NC(=S)Nc2ccc(OC)cc2)cc1 (configuration not stated),-11.8%,?,7.08µM*,?,5.62µM*
CC[C@H](C)[C@H](NC(=O)[C@H](Cc1ccc(O)cc1)NC(=O)[C@@H](NC(=O)[C@H](CCCN=C(N)N)NC(=O)[C@@H](N)CC(=O)O)C(C)C)C(=O)N[C@@H](Cc1cnc[nH]1)C(=O)N1CCC[C@H]1C(=O)O,/,/,1.3%,/,4.4%
CCS(=O)(=O)N1Cc2ccccc2CC1C(=O)Nc1nc2c(C)cccc2s1 (configuration not stated),-6.3%,-9.6%,3.55µM*,-18.2%,5.62µM*
COc1ccc(C(=O)NC(=S)NCCO)cc1Br,3.2%,4.9%,0.794µM*,4.5%,1.12µM*
CCN(CC)c1cc(Cl)c2nonc2c1N,-5.2%,-2.3%,-0.6%,-0.8%,1.1%
Cc1ccc(S(=O)(=O)NCc2ccncc2)cc1,-2.2%,-5.1%,-14.9%,-5.9%,7.94µM*
NC(C(=O)O)C(CC(=O)O)c1ccc(Cl)cc1 (configuration not stated),4.8%,3.0%,/,0.5%,/
CCC(=O)OCC(=O)[C@@]1(OC(=O)CC)[C@H](C)C[C@@H]2[C@@H]3[C@H]([C@@H](O)C[C@@]21C)[C@]1(C)C=CC(=O)C=C1C[C@@H]3Cl,/,/,-20.0%[2.98 µM],/,-6.8%[17 µM]
Cc1nc2nc(NC(=O)c3ccc(C(C)(C)C)cc3)[nH]n2c(=O)c1Cc1ccccc1,?,?,/,6.3%,/
Nc1ccccc1Sc1nc2ccccc2[nH]1,28.2µM*,?,3.55µM*,28.2µM*[quencher],12.6µM*
COc1ccc(-n2nc3c(N4CCCC(C(=O)NCCc5ccc(C)cc5)C4)nnc(C)c3c2C)cc1 (configuration not stated),?,-12.8%,/,-10.6%,/
O=C(CSc1nc2ccccc2s1)CSc1nc2ccccc2s1,-10.4%,-6.5%,-86.4%,-20.9%,-15.8%
